Rows were chosen to be rich in hits. Some 3.2% of all compounds tested hit in one or more screens of this group.
S16 viability: toxic to S16 Pmp22-F2sN Schwann cells. S16 Pmp22-F2sN Schwann cells viability, CellTiter-Glo, 24 h. Potency, µM (titrated, usually from 57.5 µM), for inactives: at the highest dose activity change, negative = cytotoxicity, hits mostly cytotoxic. 0.48% of 43,000 active. AID 1508642; further: potency means the concentration at half of the fitted maximal effect; on the % scale 0 is the no-effect control and ±100 the full control effect; nearly all actives have a fitted effect of over 65% in size
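S16 Schwann cells carrying the Pmp22-F2sN reporter, seeded in 1536-well format, were exposed to library compounds for 24 h at 37C. Viability was read as CellTiter-Glo luminescence after 15 min at room temperature.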
pS6 MEF inh: inhibitors of mTORC1 signaling in Tsc2-/- p53-/- MEF cells. Tsc2-/- p53-/- MEF, phospho-rpS6 immunofluorescence/PI, 24 h. Potency, µM (series often up to 38.3 µM), inactives show at the top dose activity change, negative = inhibition, actives largely listed as inhibitors. 0.78% of 44,000 active;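 further: potency means the concentration at half of the fitted maximal effect; plate controls were DMSO for no effect and rapamycin for full effect; nearly all actives have a fitted effect of over 50% in size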
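Readout is phospho-S6 Alexa 488 signal normalized to PI per well, reported as % active cells with thresholds set from rapamycin (7.5 nM) and DMSO controls. Cells: Tsc2-/-, p53-/- MEFs, 24 hrs compound at 37 C; PI cell number serves as viability.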
p53null 32C tox: selectivity test: cytotoxicity in p53 null cells, permissive temperature; H1299-neo p53 null cells, ATP luminescence, 24 h, 32C; Potency, µM (highest dose often 46.1 µM), for inactives: at the top dose activity change, negative = cytotoxicity, usual class: cytotoxic; 0.62% of 55,000 active;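 further: potency means the concentration at half of the fitted maximal effect; 0% = DMSO only and -100% = full killing by 100 µM tamoxifen; nearly all actives have a fitted effect of over 55% in size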
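H1299-neo, 600 cells/well; overnight 37C; cpd up to 46 uM, 24 h at 32C; ATPlite luminescence after 20 min RT; normalized to DMSO (0%) and tamoxifen 100 uM (100% kill); Hill-fit AC50.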
p53null 39C tox: selectivity test: cytotoxicity in p53 null cells, nonpermissive temperature; H1299 p53-null (neo) cells, 39C, ATPlite viability, 24 h; Potency, µM (highest dose often 46.1 µM), inactives show at the top dose activity, negative = cell killing, usual class: cytotoxic; 0.97% of 55,000 active; AID 904;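 further: potency means the concentration at half of the fitted maximal effect; 0% = DMSO only and -100% = full killing by 100 µM tamoxifen; nearly all actives have a fitted effect of over 50% in size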
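Temperature-shift cytotoxicity format: compound titrations on p53-null or A138V-expressing H1299 cells held 24 hr at 39C, cell ATP then measured, AC50 from Hill model.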
PMP22 txn: modulates PMP22 transcription in S16 Schwann cells | S16 Pmp22-F2sN Schwann cells, FLuc/NLuc coincidence luminescence, 24 h | Potency, µM (highest dose often 57.5 µM), without a hit: top-dose activity change, negative = inhibition, most hits filed as inhibitors | 2% of 43,000 active; active means clear falling dose curves in both reporters; inconclusive means both reporters move, but less clearly or upward; inactive means either reporter flat; the % is the NLuc reporter signal; further: potency means the concentration at half of the fitted maximal effect; on the % scale 0 is the no-effect control and ±100 the full control effect
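Rat S16 Pmp22-F2sN cells, 500-1,000/well in phenol red-free DMEM + 10% FBS, compound-treated 24 h (37C, 5% CO2). Luminescence: FLuc read, Stop&Glo added, NLuc read.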
NLuc saturating: inhibits NanoLuc at saturating substrate, PMP22 counter-screen; shares compounds with PMP22 txn; Secreted NLuc enzyme (filtered S16 cell medium), Nano-Glo luminescence; Potency, µM (titrated, usually from 57.5 µM), for the others: top-dose activity change, negative = inhibition, hits mostly inhibitors; 4% of 690 active; AID 1508638; further: potency means the concentration at half of the fitted maximal effect; on the % scale 0 is the no-effect control and ±100 the full control effect
NLuc Km counter: inhibits NanoLuc under Km conditions, PMP22 counter-screen; shares compounds with PMP22 txn; secreted NLuc enzyme, coelenterazine luminescence, Km conditions; Potency, µM (top dose mostly 57.5 µM), inactives show at the top dose activity change, negative = inhibition, usual class: inhibitors; 5% of 690 active; further: potency means the concentration at half of the fitted maximal effect; on the % scale 0 is the no-effect control and ±100 the full control effect
FLuc counter: inhibits firefly luciferase, PMP22 counter-screen | shares compounds with PMP22 txn | purified P. pyralis FLuc, luminescence, 10 min | Potency, µM (doses to about 57.5 µM), without a hit: top-dose activity, negative = inhibition, actives largely listed as inhibitors | 690 tested, under 10 active | AID 1508640; further: % of control where 0% means no effect
Target sequence (P08659 whole entry, looked up): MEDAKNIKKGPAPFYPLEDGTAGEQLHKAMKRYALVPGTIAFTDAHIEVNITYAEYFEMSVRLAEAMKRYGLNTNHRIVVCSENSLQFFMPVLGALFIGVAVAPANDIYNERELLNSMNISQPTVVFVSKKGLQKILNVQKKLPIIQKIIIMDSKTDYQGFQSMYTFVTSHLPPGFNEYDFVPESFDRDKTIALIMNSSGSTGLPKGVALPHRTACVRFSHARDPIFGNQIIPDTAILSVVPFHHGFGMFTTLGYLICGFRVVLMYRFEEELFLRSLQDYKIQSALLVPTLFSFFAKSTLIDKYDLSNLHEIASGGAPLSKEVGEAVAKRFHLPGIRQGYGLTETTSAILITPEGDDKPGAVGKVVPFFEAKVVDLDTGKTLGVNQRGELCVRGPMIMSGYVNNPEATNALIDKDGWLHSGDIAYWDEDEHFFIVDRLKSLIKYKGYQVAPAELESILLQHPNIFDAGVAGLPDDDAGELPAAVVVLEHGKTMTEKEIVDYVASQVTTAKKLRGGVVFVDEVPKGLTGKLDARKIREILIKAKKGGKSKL
S16 viab conf: confirmation of cytotoxicity in S16 Pmp22-F2sN Schwann cells (luciferase reporters placed in the Pmp22 gene); shares compounds with PMP22 txn; Potency, µM (titrated, usually from 57.5 µM), for the others: top-dose activity change, negative = viability loss, hits mostly cytotoxic; 7% of 690 active; S16 Schwann cells viability, CellTiter-Glo ATP luminescence, 24 h; further: potency means the concentration at half of the fitted maximal effect; on the % scale 0 is the no-effect control and ±100 the full control effect
PMP22 txn cnf: PMP22 transcription modulation, confirmatory | shares compounds with PMP22 txn | S16 Schwann cells Pmp22-F2sN, dual luciferase, 24 h | Potency, µM (highest dose often 57.5 µM), for inactives: at the highest dose activity change, negative = inhibition, actives largely listed as inhibitors | 22% of 690 active; active means clear falling dose curves in both reporters; inconclusive means both reporters move, but less clearly or upward; inactive means either reporter flat; the % is the FLuc reporter signal; further: potency means the concentration at half of the fitted maximal effect
* hit, by the source's call; ? = inconclusive; . = no result given. Unless noted, the call rests on the fitted dose curve; in most records, active means well fitted curve in the direction sought with a large enough effect; inconclusive means small, poorly fitted or top-dose-only effect, or another doubt; inactive means no such curve, though single readings can be large; an effect the other way counts as inactive or inconclusive.

SMILES	S16 viability	pS6 MEF inh	p53null 32C tox	p53null 39C tox	PMP22 txn	NLuc saturating	NLuc Km counter	FLuc counter	S16 viab conf	PMP22 txn cnf
Cc1oc(-c2ccc(Cl)cc2)nc1CN1CCCC(C(=O)NCc2ccccc2)C1 (stereo not given)	-29%	-1%	-3%	-12%	18µM*	?	?	-6%	-24%	?
COc1ccc(C2=NC(C)(C)N(CC(=O)Nc3cc(OC)cc(OC)c3)C2=O)cc1	1%	-10%	5%	-5%	-11%	.	.	.	.	.
COCCCNC(=O)C1CCN(C(=O)c2cc3sccc3n2Cc2ccc(Cl)cc2)CC1	?	2%	1%	-5%	?	.	.	.	.	.
CCOc1ccccc1Nc1sc(C(=O)c2ccccc2)c(N)c1S(=O)(=O)c1ccc(C)cc1	?	5%	12%	21%	2.8µM*	-6%	6%	5%	17%	?
CCN(C(=O)CSc1nc(-c2ccccc2)no1)c1cccc(C)c1	-8%	6%	16%	19%	13µM*	19µM*	4.8µM*	-13%	?	35%
COc1ccc(NC(=O)C2CCCN(c3nnc(C)c4c(C)n(-c5ccccc5)nc34)C2)cc1Cl (stereo not given)	?	?	?	?	20µM*	-9%	-1%	28%	43µM*	?
COC(=O)c1cc2occc2n1Cc1cccc(C)c1	1%	5%	7%	-7%	?	-20%	?	3%	7%	20%
Cc1cccc(NC(=O)C2CCCN(c3nnc(-n4c(C)ccc4C)s3)C2)c1C (stereo not given)	-2%	-3%	0%	1%	16µM*	?	-6%	-3%	1%	?
Cc1ccc(S(=O)(=O)CCC(=O)N2CCN(c3nc4c(C)c(C)ccc4s3)CC2)cc1	-28%	2%	0%	5%	-35%	.	.	.	.	.
Cc1c(C(=O)Nc2ccccc2Cl)oc2ccc(S(=O)(=O)N3CCCCC3)cc12	2%	-4%	-5%	18%	14µM*	-1%	2%	4%	-4%	?
Cc1ccc(Cl)cc1NC(=O)c1oc2ccc(S(=O)(=O)N3CCC4(CC3)OCCO4)cc2c1C	3%	8%	3%	-4%	7.5µM*	-11%	2%	1%	?	?
Clc1ccc(-c2noc3ncnc(N4CCCCC4)c23)cc1	-21%	-24%	4%	-4%	12µM*	-7%	5%	-5%	-7%	-38%
Cc1cccc(-n2ncc3c(NC4CCCCC4)ncnc32)c1	.	.	-25%	0%	.	.	.	.	.	.
CCOc1ccccc1C(=O)Nc1c(C(=O)Nc2ccc(F)cc2)oc2ccccc12	20%	-17%	8%	30%	4.1µM*	?	-7%	-7%	-3%	5.6µM*
CN(C1CCCCC1)S(=O)(=O)c1ccc2c(c1)c(=O)c(C(=O)NCc1ccc(Cl)cc1)cn2C	-1%	0%	1%	-8%	?	-1%	7%	7%	-11%	-31%
CCCCN(CCCC)CC(O)Cn1cc(/C=C/C(=O)c2ccccc2)c2ccccc21 (stereo not given)	?	-21%	?	?	?	.	.	.	.	.
CCOc1ccc(CNS(=O)(=O)c2cc(-c3cc(C)no3)ccc2C)cc1OC	0%	3%	-9%	-5%	-9%	.	.	.	.	.
COc1cc(OC)c(NS(=O)(=O)c2ccc3c(c2)NC(=O)CCS3)cc1Cl	?	6%	3%	-16%	14µM*	?	?	-1%	-11%	?
COc1ccc(CCNC(=O)CCn2c(=O)c3ccccc3n(Cc3ccccc3F)c2=O)cc1OC	?	-15%	-20%	?	?	.	.	.	.	.
COc1ccc(CNC(=O)C2CCCN(c3nnc(C)c4c(C)n(-c5ccc(C)cc5)nc34)C2)cc1 (stereo not given)	?	-14%	-1%	3%	17µM*	?	?	-4%	?	?
Cc1cccc(-c2nnn3c2nc(NCc2ccc4c(c2)OCO4)c2ccccc23)c1	0%	-11%	-4%	?	17µM*	-12%	-20%	-10%	-23%	15µM*
CC(C)NC(=O)c1cnc2sc(N3CCCCCC3)nn2c1=O	26%	0%	-5%	-30%	-18%	.	.	.	.	.
CCOC(=O)c1cc2c(=O)n3ccccc3nc2n(C)c1=NC(=O)c1c(-c2c(F)cccc2Cl)noc1C	0%	-12%	1%	3%	2.1µM*	?	-17%	5%	12%	-17%
O=C(COc1ccc(Br)cc1Br)Nc1ccc(S(=O)(=O)Nc2ncccn2)cc1	-3%	1%	-6%	15%	-14%	.	.	.	.	.
COc1ccc(F)cc1S(=O)(=O)Nc1cccc(-c2ccc(N3CCC(C)CC3)nn2)c1	.	-4%	?	?	.	.	.	.	.	.
CC(C)Sc1nc2sc3c(c2c(=O)n1-c1ccccc1)CCCC3	14%	4%	-1%	13%	?	.	.	.	.	.
COc1cc(-c2nc3ccc(Cl)cn3c2Nc2ccc3c(c2)OCO3)ccc1O	-26%	-6%	54%	30%	?	.	.	.	.	.
CCOc1cccc(C2Nc3ccccc3-c3cc(C)nn32)c1O (stereo not given)	-6%	2%	7%	-8%	-5%	.	.	.	.	.
CCOC(=O)c1cccc(NC(=O)c2cc3cc4ccc(C)cc4nc3s2)c1	13%	-2%	-1%	-17%	11µM*	-5%	0%	-17%	?	19µM*

Screening results from PubChem.
